Hit rate of the full screen: of about 300,000 compounds, about 3,600 (1.2%) were called active. The sample holds actives, similar compounds and a random draw of the others, so the mix is not that of the screen. Values without a mark were called inactive. No stated cut-off is given here; in the data, active means activation above about 30% (passing the limit was not always enough); inconclusive means no clear call, values can overlap the other calls.
test: Wnt/beta-catenin pathway activators, primary screen, cell-based, plate reader, single point (AID 743398); settings: Wnt/beta-catenin reporter cell assay, activator, at 9.35 µM, stronger effect = higher value;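 further: 0% = neutral control wells and 100% = positive control wells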

SMILES | activation
COc1cccc(-c2cnc3c(NC(C)=O)cc(-c4cc(F)ccc4OC)cn23)c1 | -0.939%
CCOc1cc(/C=C2/C(=N)N3OC(C)=CC3=NC2=O)ccc1OC | 39.2% (active)
O=C1N/C(=N\N=C\c2ccco2)SC1Cc1ccc(F)cc1 (stereo not given) | 1.16%
O=S(=O)(Nc1ccc2nc(-c3ccco3)[nH]c2c1)c1ccccc1 | 37.5% (active)
Cc1cccc(OCC(=O)NCCCNC(=O)c2ccccn2)c1 | -0.523%
O=C(C(=O)N1CCC(CNS(=O)(=O)Cc2ccccc2)CC1)c1cc2ccccc2o1 | -4.41%
COc1ccc(O)c(/C=N/N=C/c2cccc([N+](=O)[O-])c2)c1 | 5.49%
Cn1ccc(NC(=O)Nc2ccc(Cl)cc2)n1 | 20.1%
CO/N=C/CC(=O)c1ccc(OC)cc1 | 61.5% (active)
COC(=O)[C@]1(Cc2ccccc2)NC=C(C(=O)c2ccccc2)[C@@H]1c1cccc(OC)c1 | 2.93%
CCOC(=O)N1CCC(Nc2c(NCCCN3CCN(CC)CC3)c(=O)c2=O)CC1 | 1.91%
CCN(CC)C(=O)c1sc2nc(-c3ccccc3)ccc2c1N | 10.1%
Cc1cc(Br)cn2c(Cc3ccccc3C(F)(F)F)c(-c3ccc(C#N)cc3)nc12 | -2.44%
CCCCN1Cc2c(nc3cc(-c4ccccc4)[nH]n3c2=O)C1=O | 0.267%
O=C(NCc1ccccc1)[C@@H]1CCCN1C(=O)[C@@H](NS(=O)(=O)c1ccc(F)cc1F)C1CCCCC1 | -0.246%
O=C1c2ccccc2NC(c2ccccc2O)N1NS(=O)(=O)c1ccccc1 (stereo not given) | -0.668%
Cc1cc(C)nc(N2CCC(C(=O)Nc3ccc4c(c3)OCCO4)CC2)n1 | -5.24%
O=C(Cc1ccc([N+](=O)[O-])cc1)NCCS(=O)(=O)N1CCN(c2ccccc2)CC1 | -2.6%
COc1cccc(NC(=O)C2(C)CCN2C(=O)CCC2CCCC2)c1 (stereo not given) | -2.67%
O=c1[nH]c(-c2ccccc2)cn1C1CCN(Cc2ccc(-c3nc4ccc(F)cc4nc3-c3ccccc3)cc2)CC1 | 0.441%
CN[C@H]1C[C@H]2c3[nH]c4c(-c5ccccc5)cccc4c3CCN2C(=O)[C@H]1[C@H](C)O | -5.37%
CN(C(=O)COC(=O)c1cc(=O)[nH]c2ccccc12)C1CCCCC1 | 60.6% (active)
COc1cccc(/C=C2\SC(=S)N(CCCC(=O)N3CCOCC3)C2=O)c1 | 3.86%
O=C(COc1ccc(Br)cc1F)NCC1(N2CCCCC2)CCCCC1 | -3.51%
O=c1oc2ccccc2c(=O)c2ccccc12 | -3.29%
O=C(O)c1ccccc1CSc1nc2ccccc2s1 | 2.11%
CCCCCCN1CCN(C2CN(Cc3cn(Cc4ccc(F)cc4)nn3)S(=O)(=O)C2)CC1 (stereo not given) | -5.62%
COc1ccc(-c2cc3ncccc3cn2)cc1 | 50.1% (active)

SMILES | activation
Cc1nc2c(OCc3ccc(Cl)cc3Cl)cccn2c1N(C)CC1CC1 | -3.96%
Cc1cc(O)c(NC(=O)c2ccc(C)c([N+](=O)[O-])c2)cc1C | 4.77%
CCCCCc1c(Cc2ccccc2)ncn1CCc1ccccc1OC | -9.51%
Oc1ccc(CN2CCN(c3ncccn3)CC2)cc1 | -0.601%
COc1ccc(C2C(C#N)=C(N)N(c3ncn[nH]3)C3=C2C(=O)CCC3)cc1 (stereo not given) | 43.2% (active)
C=CCN1C(=O)C(Cc2cccc(Cl)c2)S/C1=N/N=C/c1ccco1 (stereo not given) | -5.07%
O=C(CSc1nc2ccccc2o1)N/N=C/c1ccccc1C(=O)O | 25.7%
CN1CCN(CCNC(=O)Nc2ccccc2[N+](=O)[O-])CC1 | -0.54%
Cc1cccc(C)c1NC(=O)CSc1ccc([N+](=O)[O-])cn1 | -1.27%
Cc1nn(-c2ccccc2)c(-n2cccc2)c1C(=O)O | -0.442%
O=C(NCCc1c[nH]c2ccccc12)c1cccc(Br)c1 | 0.278%
Cc1ccc(Nc2nc(-c3ccc(O)cc3O)cs2)nc1 | 59.5% (active)
Cn1c(=NC(=O)c2ccco2)sc2cccc(F)c21 | 61.6% (active)
Cc1ccc2c(N)c(C(=O)c3ccccc3)sc2n1 | 22.1%
COCc1cc(=O)[nH]c(-c2ccc(C(F)(F)F)cc2)n1 | -1.39%
COc1cc2ccccc2cc1C(=O)Nc1ccccc1C | 38.1% (active)
O=S1(=O)c2c(cccc2N2CCCC2)O[C@H](COCc2ccccc2)CN1C1CC1 | -2.59%
COc1cccc(-c2nc3nc(C)cc(C)n3c2NC2CCCCC2)c1 | 5.8%
COCCCn1c(C(=O)NC2CCCCC2)cc2c(=O)n3cccc(C)c3nc21 | -1.3%
COCOc1cccc(CN2CCC(C)(Oc3ccc(SC)cc3)C2)c1 (stereo not given) | 0.071%
CCCCCCCCN1C(=O)[C@@H](CC(=O)N2CCN(C(=O)OCC)CC2)C[C@@]2(C(=O)OC)C1=C[C@H](C1CCCC1)O[C@@H]2C | -4.17%
CCC(CC)C(C(=O)NC1CCCC1)N1CCN(c2cc(C)nc3ccccc23)CC1 (stereo not given) | -1.19%
COC(=O)c1sccc1NC(=S)Nc1ccc(C)cc1 | 12.9%
CCCCCCNC(=O)O[C@H]1CN(C(=O)OC(C)C)N(C(=O)OC(C)C)[C@@H]2CN(S(=O)(=O)c3ccc(C)cc3)C[C@]12O | -6.88%
CC1(C(=O)Nc2cccc3c2CCCC3)CCN1C(=O)C1(c2ccccc2)CC1 (stereo not given) | -1.58%
O=C(COc1ccc(/C=N/NC(=O)c2ccc(O)cc2)cc1)Nc1ccc([N+](=O)[O-])cc1 | 46.5% (active)
CCCc1nc2c3ccccc3ccn2c1Cc1ccccc1C(F)(F)F | -0.94%
